# Measured values published in PubChem BioAssay AID652065 (The Scripps Research Institute Molecular Screening Center, 2013).
# The whole screen tested about 4,300 compounds, of which about 3,000 (70%) were called active. So high a share suggests a set chosen from earlier hits. A selection follows. Unmarked numbers belong to inactive results.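 The calls were made as follows: active = inhibition above a per-plate cutoff, the mean inhibition of sample wells plus 3 SD (cut at about 35% in these data); inactive = the rest.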
# Assay: small molecules binding CAG repeat RNA – biochemical, fluorescence, confirmation (AID 652065);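 also: loss of TO-PRO-1 fluorescence as compound displaces dye from 1x1 AA loop RNA; 0% = DMSO only wells and 100% = 100 µM mitoxantrone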
# Conditions: r(CAG) RNA repeat, TO-PRO-1 dye displacement fluorescence; at 3 µM; hits give high values
row,SMILES,inhibition
1,Cc1ccc(C(=O)/C=C/Nc2ccc(S(=O)(=O)Nc3onc(C)c3C)cc2)cc1,62.5% (active)
2,O=C(N/N=C/c1cccnc1)c1cc2ccccc2cc1O,9.03%
3,CCc1nnc(NS(=O)(=O)c2ccc(N=Cc3c(C)[nH]n(-c4ccc(C)cc4)c3=O)cc2)s1,69.2% (active)
4,C[C@H]([C@@H](O)[C@@H](O)[C@@H](C)C(C)(C)C)[C@H]1CC[C@H]2C3CC[C@H]4C[C@H](OS(=O)(=O)O)[C@@H](OS(=O)(=O)O)C[C@]4(C)[C@H]3CC[C@]12C (some centres undefined),87.8% (active)
5,O=C1c2cccc3cccc(c23)C(=O)N1CCCCCc1n[nH]c(=S)o1,26.9%
6,O=C(N/N=C/c1cc(Cl)cc([N+](=O)[O-])c1O)C(O)(c1ccccc1)c1ccccc1,52.6% (active)
7,CC(=N\NC(=O)c1cc(Br)ccc1O)/C(=N/O)C(=O)Nc1ccccc1,12.1%
8,O=C(NNC(=S)NC(=O)c1cn(-c2ccccc2)nc1-c1ccccc1)c1ccncc1,54.8% (active)
9,Cc1cc(OC(C)C(=O)Nc2ccc(S(=O)(=O)Nc3onc(C)c3C)cc2)cc(C)c1Cl (centres undefined),62.4% (active)
10,Cc1ccc(OCCC(=O)Nc2ccc(S(=O)(=O)Nc3nccs3)cc2)cc1,35% (active)
11,CC(=O)Nc1ccc(C(=O)Nc2nc(-c3cc(C)n(Cc4ccccc4)c3C)cs2)cc1,20.6%
12,N#Cc1c(-c2ccccc2)nc(SCc2ccc([N+](=O)[O-])cc2)[nH]c1=O,58.7% (active)
13,COCCNC(=O)Nc1ccc2nc(-c3ccco3)c(-c3ccco3)nc2c1,61.6% (active)
14,Cc1ccc(Sc2cc(C(=O)c3ccccc3C(=O)O)ccc2[N+](=O)[O-])cc1,68.5% (active)
15,O=C(O)CC/C(=C\c1cc2c(cc1Br)OCO2)c1nc2ccccc2s1,50.5% (active)
16,O=c1oc(-c2ccccc2NS(=O)(=O)c2ccc(Cl)cc2)nc2ccccc12,17.2%
17,COc1cc2ccccc2cc1C(=O)Nc1ccc(S(=O)(=O)Nc2cc(C)on2)cc1,58.8% (active)
18,O=C(Nc1ccc(S(=O)(=O)Nc2nccs2)cc1)c1cccc(S(=O)(=O)N2CCOCC2)c1,20.8%
19,COc1ccc(COC(=O)NC(C(=O)O)c2ccccc2)cc1 (centres undefined),2.31%
20,CCn1cc(C(=O)NCC2COc3ccccc3O2)c2cc(OC)c(OC)cc2c1=O (centres undefined),3.06%
21,CN(C(=O)COC(=O)c1cc(-c2ccco2)nc2ccccc12)C1CCS(=O)(=O)C1 (centres undefined),27.6%

row,SMILES,inhibition
1,O=C(O)CCn1cc(/C=C/C(=O)c2ccc(Cl)cc2)c(-c2cccc(Br)c2)n1,86.2% (active)
2,COC(=O)c1ccc(COc2ccc(/C=C/C(=O)c3ccc(OC)c(CSCC(=O)O)c3)cc2OC)cc1,66.9% (active)
3,Cc1sc(NC(=O)c2ccc3ncsc3c2)c(C(N)=O)c1C,18.1%
4,C=C1c2c(Cl)ccc(O)c2C(O)=C2C(=O)[C@]3(O)C(O)=C(C(N)=O)C(=O)[C@@H](N(C)C)[C@@H]3[C@@H](O)C12 (some centres undefined),70.9% (active)
5,COc1cc(C(=O)Nn2c(O)c(C3=c4ccccc4=NC3=O)sc2=S)ccc1O,14.6%
6,CCOC(=O)c1cc2cc(-c3c(C(=O)OCC)oc4cc(O)cc(O)c4c3=O)ccc2o1,40.4% (active)
7,COc1ccc2[nH]c3c(C)c4cc[n+](C)cc4c(C)c3c2c1,47.5% (active)
8,C=CCNc1nc(N)c(C(=C(C#N)C#N)c2ccccc2)s1,15.9%
9,O=C1Oc2ccccc2C(=O)/C1=C/c1ccccc1O,39% (active)
10,Cc1cc(C)cc(Oc2c(C(F)(F)F)oc3cc(OCC(=O)O)ccc3c2=O)c1,27.1%
11,CO/N=C(\C(=O)N[C@@H]1C(=O)N2C(C(=O)O)=C(COC(C)=O)CS[C@H]12)c1csc(N)n1 (stereo in doubt),48.1% (active)
12,Oc1c(Cl)cc(Cl)c(Cl)c1Cc1c(O)c(Cl)cc(Cl)c1Cl,91.4% (active)
13,Cc1ccc(CSc2nc(-c3ccccc3)c(C#N)c(=O)[nH]2)cc1,66.6% (active)
14,CC1CCCCN1S(=O)(=O)c1ccc(C(=O)Nc2nnc(-c3cccs3)o2)cc1 (centres undefined),40.6% (active)
15,CSc1ccc(C=Nn2c(-c3ccc(F)cc3)n[nH]c2=S)cc1,41.7% (active)
16,COc1ccc(NS(=O)(=O)c2cc(NC(=O)CC(=O)c3ccc([N+](=O)[O-])cc3)ccc2C)cc1,44.4% (active)
17,COc1ccc(Cc2nnc(SCC(=O)Nc3ccc(C)c(Cl)c3)[nH]c2=O)cc1,62.5% (active)
18,COc1ccc(S(=O)(=O)NCCc2c[nH]c3ccccc23)cc1OC,0.91%
19,Cc1ccc(S(=O)(=O)N2[C@@H](c3ccc(Br)cc3)C(C(=O)O)=C[C@H]2CC2CCCC2)cc1,72.6% (active)
20,CN1CCN(S(=O)(=O)c2cccc(C(=O)Nc3sccc3C#N)c2)CC1,24.8%
21,CCc1ccc(N2CC(C(=O)Nc3ccc(S(=O)(=O)Nc4nccs4)cc3)CC2=O)cc1 (centres undefined),42% (active)

row,SMILES,inhibition
1,Cc1ccc(-n2ncc3c(Nc4cccc(C(=O)O)c4)ncnc32)cc1,23.1%
2,Cc1ccc(/C=C/C(=O)Nc2ccc([N+](=O)[O-])c(NC(=O)/C=C/c3ccc(C)o3)c2)o1,47.7% (active)
3,Cc1ccc(S(=O)(=O)NCCC(c2ccccc2)c2ccccc2)cc1C(=O)O,28%
4,CC(=O)Nc1ccc(S(=O)(=O)Nc2nc(-c3ccc(C(C)(C)C)cc3)cs2)cc1,67.6% (active)
5,COc1ccc(C(=O)/C=C/c2ccc(-c3ccccc3)cc2)cc1CSCC(=O)O,85.1% (active)
6,Cn1c2ccccc2c2cc(/C=C(\NC(=O)c3ccccc3)C(=O)NCC(=O)O)ccc21,39.8% (active)
7,O=C(Nc1ccccc1)Nc1nc2ccccc2s1,13.2%
8,CC(=O)Nc1ccc(-c2csc(NC(=O)Nc3ccccc3)n2)cc1,23.1%
9,C=CCSc1nsc(NC(=O)Nc2cccc(C(C)=O)c2)n1,34.4%
10,CC1(C(=O)NS(=O)(=O)Cc2cccc(Cl)c2)CCN1C(=O)Cc1ccc(Cl)cc1Cl (centres undefined),78.9% (active)
11,Cc1cc(NS(=O)(=O)c2ccc(NC(=O)CSc3nnc(SCc4ccc(F)cc4)s3)cc2)nc(C)n1,45% (active)
12,O=C(Nc1ccc(S(=O)(=O)Nc2nccs2)cc1)c1cc(-c2ccncc2)nc2ccccc12,65.2% (active)
13,Cc1ccc(NC(=O)CSc2nc(CSc3ccc(C)cc3)cc(=O)[nH]2)cc1,53.5% (active)
14,CSc1nnc(NC(=O)c2nc(S(=O)(=O)Cc3ccc(C)cc3)ncc2Cl)s1,37.4% (active)
15,Cc1nnc(SC(C(=O)Nc2cc(Cl)cc(Cl)c2)c2ccccc2)[nH]c1=O (centres undefined),64.1% (active)
16,COc1ccc(Br)cc1/C=N/Nc1ccc(S(=O)(=O)Nc2ccccc2C(=O)O)cc1[N+](=O)[O-],93.4% (active)
17,O=C(O)c1ccc(NC(=O)c2cn(-c3ccccc3)nc2-c2ccc(Cl)cc2)cc1,62.6% (active)
18,NS(=O)(=O)c1ccc(N=Nc2c(O)[nH]c3ccc(Br)cc23)cc1,18.8%
19,Cc1noc(NS(=O)(=O)c2ccc(NC(=O)c3oc4ccc(F)cc4c3C)cc2)c1C,71.9% (active)
20,CCOC(=O)c1ccccc1N1C(=O)C2Sc3[nH]c(=O)sc3C(/C=C/c3ccccc3)C2C1=O (centres undefined),46.1% (active)
21,Cc1ccc(S(=O)(=O)N2[C@@H](c3cccc4ccccc34)C(C(=O)O)=C[C@H]2C(C)(C)C)cc1,50.3% (active)

row,SMILES,inhibition
1,Clc1ccccc1CSc1nnc(-c2ccco2)c(-c2ccco2)n1,59.9% (active)
2,Cc1sc2nc(SCC(=O)c3ccc(O)c(O)c3)n(Cc3ccco3)c(=O)c2c1C,64.2% (active)
3,COc1ccc(-c2cc(=O)oc3cc(OCC(=O)N[C@@H](Cc4c[nH]c5ccccc45)C(=O)O)ccc23)cc1,65.3% (active)
4,COc1ccc(-c2nc3ccc(Br)cn3c2Cc2ccc(C)cc2)cc1OC,9.11%
5,CCCCC[C@@H]1C=C(C(=O)O)[C@H](c2ccc(C#N)cc2)N1S(=O)(=O)c1ccc(C)cc1,55.7% (active)
6,O=c1cc(CN2CCN(S(=O)(=O)/C=C/c3ccccc3)CC2)c2ccc(O)cc2o1,22.5%
7,Cc1ccccc1S(=O)(=O)N1[C@@H](c2cccc(Cl)c2)C(C(=O)O)=CC[C@H]1c1ccc(Cl)cc1,83.1% (active)
8,O=C(Nc1ccc2c(c1)CCC2)c1cccc(S(=O)(=O)Nc2ccccc2Cl)c1,40% (active)
9,CCN(CC)C(=O)CSC(Nc1cccc(F)c1)=C(C#N)C#N,38.4% (active)
10,CC1(C(=O)NS(=O)(=O)c2ccc(C#N)cc2)CCN1C(=O)c1ccc(C2CCCCC2)cc1 (centres undefined),51.7% (active)
11,O=C(N/N=C/c1c(Cl)[nH]c2ccccc12)c1sc2ccccc2c1Cl,22.9%
12,Cc1cc(/C=N/Nc2ccc([N+](=O)[O-])cn2)c(C)n1-c1cccc(C(=O)O)c1,35% (active)
13,O=c1ccc2c(-c3ccccc3S(=O)(=O)O)c3ccc(O)c(O)c3oc-2c1O,91.4% (active)
14,O=C(Nc1cccc(F)c1)c1cc(-c2ccco2)nc2ccccc12,4.09%
15,COc1ccc(S(=O)(=O)/N=C2\C=C(NS(=O)(=O)c3ccccc3)C(=O)c3ccccc32)cc1,85% (active)
16,Cc1cc(Br)cn2c(Cc3cccc(F)c3)c(-c3cccc(Br)c3)nc12,4.39%
17,O=C(COc1ccc([N+](=O)[O-])cc1)Nc1cccc(C(=O)Nc2ccccc2C(=O)O)c1,62.4% (active)
18,Cc1c(CCC(=O)N[C@@H](CC(C)C)C(=O)O)c(=O)oc2c(C)c3oc4c(c3cc12)CCCC4,48.4% (active)
19,Cc1cc(NS(=O)(=O)c2ccc(NC(=O)CSc3nnc(-c4ccc(C(C)(C)C)cc4)n3Cc3ccco3)cc2)nc(C)n1,23.6%
20,CCCCCCC(=O)Nc1nc(C)c(-c2csc(Nc3cc(Cl)ccc3OC)n2)s1,21.8%
21,O=C(NC(=S)Nc1ccccc1C(=O)O)c1ccc(-c2ccc(Br)cc2)o1,82.7% (active)
